Laboratory results published in PubChem BioAssay (Tox21).
Results filed as inconclusive are left out. Entries that show only a call come without a potency. Active and inactive are the calls of the source. The call rests on the fitted dose curve.

Each compound was assayed against Beta-2 adrenergic receptor (Homo sapiens) (UniProt P07550) (assay: Adrenergic beta2 receptor (ADRB2) small molecule antagonists, cell-based qHTS assay (AID 1963592; further: nearly all actives have a fitted effect of over 50% in size)). Conditions: CHO-ADRB2 cells, isoproterenol-stimulated cAMP HTRF ratio, 0.5 h; series mostly up to 92.4 µM.
Beta-2 adrenergic receptor (Homo sapiens), sequence (P07550 whole entry, looked up): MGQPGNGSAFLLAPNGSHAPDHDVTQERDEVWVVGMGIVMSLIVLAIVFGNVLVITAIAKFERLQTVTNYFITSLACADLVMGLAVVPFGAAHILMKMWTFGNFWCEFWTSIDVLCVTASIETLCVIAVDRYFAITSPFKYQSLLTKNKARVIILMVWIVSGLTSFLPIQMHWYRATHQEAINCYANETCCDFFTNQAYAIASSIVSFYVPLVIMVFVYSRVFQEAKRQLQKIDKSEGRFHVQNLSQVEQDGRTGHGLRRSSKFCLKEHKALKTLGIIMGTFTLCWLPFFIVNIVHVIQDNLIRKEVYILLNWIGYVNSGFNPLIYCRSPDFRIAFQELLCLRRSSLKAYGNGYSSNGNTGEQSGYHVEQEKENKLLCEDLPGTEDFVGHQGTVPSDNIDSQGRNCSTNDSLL
From the text: U.S. Tox21 Program National Center for Advancing Translational Sciences [NCATS] Division of Preclinical Innovation [DPI] U.S. Environmental Protection Agency [EPA] National Institutes of Environmental Health Sciences [NIEHS] National Toxicology Program [NTP] U.S. Food and Drug Administration [FDA] Tox21 Assay Overview: Beta adrenergic receptors (Beta-ARs) belong to the G-protein coupled receptor (GPCR) superfamily, includes three subtypes - beta1, beta2, and beta3. Beta1-AR is the predominant receptor subtype expressed in the heart, and beta2-AR is expressed in the kidney, lung, blood vessel and in the heart, and beta3 is found in the adipocytes. Beta1 and 2 ARs couple to Gs protein and elevate cyclic adenosine mono phosphate (cAMP), which activates protein kinase A and leads to the downstream signaling responsible for the physiological actions. Beta-AR agonists or antagonists are the most prescribed therapeutic agents for heart failure and asthma, and these were one of the first target receptors for the rational drug design. Tox21 10K compound library was screened using the cAMP-Gs dynamic assay (Cisbio Bioassays, Shelton, CT) to identify agonists/antagonists of the Gs-coupled human adrenergic, beta2 receptor (ADRB2) in the CHO-ADRB2 cell line (Codex BioSolutions, Inc. Gaithersburg, MD), which stably over-expresses ADRB2. The principle of cAMP-Gs dynamic assay is based on HTRF technology, which facilitates the fluorescence resonance energy transfer (FRET) between donor Europium cryptate and acceptor d2-labeled cAMP. The cAMP generated within cells competes with the red acceptor, d2-labled cAMP, for binding to the monoclonal anti-cAMP-cryptate (Europium donor). An increase in intracellular cAMP leads to the disruption of FRET signal, and the signal is inversely proportional to the cAMP concentration. Propranolol HCl (Sigma-Aldrich, St. Louis, MO) was used as a positive control in the screening.
Tox21 Assay Protocol Summary: CHO-ADRB2 cells were dispensed at 1,000/well in 4uL assay medium into white/solid 1536-well plates (Greiner Bio-One North America Inc., Monroe, NC) using a Multidrop Combi dispenser (ThermoFisher Scientific, Waltham, MA). The assay plates were incubated at 37C and 5% CO2 for an overnight (18-20hr). Then positive control and test compounds dissolved in DMSO were transferred to the assay plates at 23nL using a Pintool station (Wako, San Diego, CA). Following the compound and positive control transfer, 1uL agonist-stimulation mix containing 1nM Isoproterenol HCl, 100uM IBMX and 25uM Ro-20-1724 was added to each well of the assay plates using BioRAPTR Flying Reagent Dispenser (FRD, Beckman Coulter, Brea, CA). The assay plates were incubated at room temperature for 0.5hr. Then 2.5ul each d2-labled cAMP and anti-cAMP-cryptate solutions were added separately to each well of the assay plates using an FRD and the assay plates were incubated at room temperature for 1hr. The fluorescence signal was measured at two different wavelengths (665nm and 615nm) using an Envision plate reader (Perkin Elmer, Shelton, CT). Data were expressed as the ratio of 665 nm/615 nm.

Row | SMILES | Potency
1 | OCCSSCCO | inactive
2 | CC(C)(OOC(C)(C)c1ccccc1)c1ccccc1 | inactive
3 | Cc1ccc(N)cc1 | inactive
4 | CCOP(=S)(OCC)SCSc1cc(Cl)ccc1Cl | inactive
5 | [N-]=[N+]=CC(=O)OC[C@H](N)C(=O)O | inactive
6 | CCC(C)C(C)(COC(N)=O)COC(N)=O (stereo not given) | inactive
7 | ClC1=C(Cl)C2(Cl)C3C(Cl)C=CC3C1(Cl)C2(Cl)Cl (stereo not given) | inactive
8 | CCCCCCCCC(=O)NCc1ccc(O)c(OC)c1 | inactive
9 | CCBr | inactive
10 | Clc1ccc(C(c2ccc(Cl)cc2)C(Cl)Cl)cc1 | inactive
11 | C#C[C@]1(O)CC[C@H]2[C@@H]3CCC4=CC(=O)CC[C@]4(C)[C@H]3CC[C@@]21C | inactive
12 | ClC1(Cl)C2(Cl)C3(Cl)C4(Cl)C(Cl)(Cl)C5(Cl)C3(Cl)C1(Cl)C5(Cl)C24Cl (stereo not given) | inactive
13 | COc1ccc2c3c1O[C@H]1[C@H](O)CC[C@H]4[C@@H](C2)N(C)CC[C@@]341 | inactive
14 | CON(C)C(=O)Nc1ccc(Cl)c(Cl)c1 | inactive
15 | NC(=O)CN1CCCC1=O | inactive
16 | CN(C)C(=S)S | inactive
17 | C=C(C)[C@@H]1CC=C(C=O)CC1 | inactive
18 | CN(C)C(=S)SSC(=S)N(C)C | inactive
19 | COC(=O)Nc1cccc(OC(=O)Nc2cccc(C)c2)c1 | inactive
20 | C=C(C)[C@H]1Cc2c(ccc3c2O[C@@H]2COc4cc(OC)c(OC)cc4[C@@H]2C3=O)O1 | inactive

Row | SMILES | Potency
21 | O=C(O)CF | inactive
22 | CC(=O)[C@H]1CC[C@H]2[C@@H]3CC[C@H]4C[C@](C)(O)CC[C@]4(C)[C@H]3CC[C@]12C | inactive
23 | O=S(=O)(Oc1ccc(Cl)cc1)c1ccc(Cl)cc1 | inactive
24 | CCCCCON=O | inactive
25 | CNC(=S)S | inactive
26 | CCCCCCCCCCCCOS(=O)(=O)O | inactive
27 | COP(=O)(NC(C)=O)SC (stereo not given) | inactive
28 | COCCC#N | inactive
29 | ClC(Cl)(Cl)C(Cl)(Cl)Cl | inactive
30 | O=C(NCNC(=O)NC1C(=O)NC(=O)N1CO)NC1C(=O)NC(=O)N1CO (stereo not given) | inactive
31 | O=P(O)(Oc1ccccc1)Oc1ccccc1 | inactive
32 | CCCCN(CCCCO)N=O | inactive
33 | N#Cc1ccc(O)cc1 | inactive
34 | BrCCBr | inactive
35 | Nc1ccc(N)cc1 | inactive
36 | CCCCC(CC)C(=O)Cl (stereo not given) | inactive
37 | C=CCN=C=S | inactive
38 | COP(=S)(OC)SCn1nnc2ccccc2c1=O | inactive
39 | CN1CC[C@]23c4c5ccc(O)c4O[C@H]2[C@@H](O)CC[C@H]3[C@H]1C5 | inactive
40 | CCCCCCCCCCn1cc[n+](C)c1 | inactive
